PMC4081100, “A DNA-binding-site landscape and regulatory network analysis for NAC transcription factors in Arabidopsis thaliana”

Legend:
Experiment in all cases: universal protein binding microarray (PBM); transcription factors of Arabidopsis thaliana; high values mean tight binding
Details in all cases: protein: recombinant; tags: GST; chain copies: 2; dsDNA, one strand shown
GST-ANAC092(1-176) = target: T1, GST-ANAC092(1-176) (Arabidopsis thaliana, UniProt Q9FKA0 1-176)
T1 sequence: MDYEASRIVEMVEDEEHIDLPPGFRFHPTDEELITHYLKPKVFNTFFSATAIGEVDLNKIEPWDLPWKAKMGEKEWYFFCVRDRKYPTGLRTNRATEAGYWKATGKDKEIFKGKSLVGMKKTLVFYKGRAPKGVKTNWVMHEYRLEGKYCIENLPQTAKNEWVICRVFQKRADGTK
Outline: (§1)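 Binding is expressed as the normalised enrichment score (E-score). Proteins carrying a GST tag, whether NAC-domain, full-length or DNA-binding-domain forms, were induced in cells, and zinc acetate was added for zinc-finger proteins. After purification on glutathione–Sepharose 4B and quantification by A280 or anti-GST western blot, each was applied in duplicate at 200 to 500 nM final to custom all-10-mer Agilent 4 × 180K arrays made double-stranded by primer extension. Gapped and ungapped 8-mers were scored.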

GST-ANAC019 NAC domain = target: T2, GST-ANAC019 NAC domain (Arabidopsis thaliana, UniProt Q9C932 14-162)
T2 sequence: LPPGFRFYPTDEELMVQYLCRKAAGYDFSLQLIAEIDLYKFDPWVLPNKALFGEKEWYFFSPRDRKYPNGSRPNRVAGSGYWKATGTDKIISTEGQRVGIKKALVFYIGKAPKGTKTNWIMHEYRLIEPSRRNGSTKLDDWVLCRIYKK
Outline: as §1

GST-ANAC055(1-171) = target: T3, GST-ANAC055(1-171) (Arabidopsis thaliana, UniProt Q9LDY8 1-171)
T3 sequence: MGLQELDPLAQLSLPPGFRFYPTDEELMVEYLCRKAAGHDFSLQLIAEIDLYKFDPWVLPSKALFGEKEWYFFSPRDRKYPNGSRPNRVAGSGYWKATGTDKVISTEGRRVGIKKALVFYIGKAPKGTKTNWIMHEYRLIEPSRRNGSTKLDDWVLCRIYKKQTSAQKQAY
Outline: as §1

GST-ATAF1 NAC domain = target: T4, GST-ATAF1 NAC domain (Arabidopsis thaliana, UniProt Q39013 7-158)
T4 sequence: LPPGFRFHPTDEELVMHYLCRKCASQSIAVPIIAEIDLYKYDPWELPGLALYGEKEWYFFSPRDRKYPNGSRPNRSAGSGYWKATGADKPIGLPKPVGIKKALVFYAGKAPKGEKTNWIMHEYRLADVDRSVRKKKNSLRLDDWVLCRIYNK
Outline: as §1

[1] = target: T5, GST-ANAC092(1-285) full length (Arabidopsis thaliana, UniProt Q9FKA0 1-285)
T5 sequence: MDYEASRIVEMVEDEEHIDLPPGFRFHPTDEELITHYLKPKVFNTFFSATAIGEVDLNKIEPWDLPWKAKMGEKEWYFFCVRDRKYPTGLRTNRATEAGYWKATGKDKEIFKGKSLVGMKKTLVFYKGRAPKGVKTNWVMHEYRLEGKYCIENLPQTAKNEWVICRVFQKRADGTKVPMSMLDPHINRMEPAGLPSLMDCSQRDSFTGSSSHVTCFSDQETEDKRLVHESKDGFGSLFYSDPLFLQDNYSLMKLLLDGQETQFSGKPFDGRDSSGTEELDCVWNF
Outline: as §1

GST-NAP(1-166) = target: T6, GST-NAP(1-166) (Arabidopsis thaliana, UniProt O49255 1-166)
T6 sequence: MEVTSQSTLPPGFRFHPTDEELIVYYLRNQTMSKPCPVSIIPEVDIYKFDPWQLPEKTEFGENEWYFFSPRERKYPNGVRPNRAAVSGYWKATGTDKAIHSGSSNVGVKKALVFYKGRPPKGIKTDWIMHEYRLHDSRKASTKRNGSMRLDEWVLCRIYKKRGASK
Outline: as §1

GST-NST2(1-184) = target: T7, GST-NST2(1-184) (Arabidopsis thaliana, UniProt Q9M274 1-184)
T7 sequence: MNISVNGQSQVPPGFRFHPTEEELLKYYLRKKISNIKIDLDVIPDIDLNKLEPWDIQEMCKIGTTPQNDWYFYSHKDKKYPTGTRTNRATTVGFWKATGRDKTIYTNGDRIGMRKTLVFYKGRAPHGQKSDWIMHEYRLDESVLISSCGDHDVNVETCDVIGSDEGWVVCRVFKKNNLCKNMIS
Outline: as §1

GST-NTL8 NAC domain = target: T8, GST-NTL8 NAC domain (Arabidopsis thaliana, UniProt Q9XIN7 14-156)
T8 sequence: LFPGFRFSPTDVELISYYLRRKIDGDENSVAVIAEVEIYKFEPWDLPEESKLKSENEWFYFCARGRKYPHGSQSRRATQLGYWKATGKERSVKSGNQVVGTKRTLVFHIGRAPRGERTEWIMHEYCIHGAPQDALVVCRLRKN
Outline: as §1

GST-SND1(1-203) = target: T9, GST-SND1(1-203) (Arabidopsis thaliana, UniProt Q9LPI7 1-203)
T9 sequence: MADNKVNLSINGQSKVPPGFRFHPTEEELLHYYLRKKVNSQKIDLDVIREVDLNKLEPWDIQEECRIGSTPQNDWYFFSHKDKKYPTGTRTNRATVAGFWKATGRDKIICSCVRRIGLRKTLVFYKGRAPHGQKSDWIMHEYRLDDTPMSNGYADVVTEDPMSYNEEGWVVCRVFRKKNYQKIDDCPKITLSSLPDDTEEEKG
Outline: as §1

GST-VND3 NAC domain = target: T10, GST-VND3 NAC domain (Arabidopsis thaliana, UniProt Q9FH59 12-162)
T10 sequence: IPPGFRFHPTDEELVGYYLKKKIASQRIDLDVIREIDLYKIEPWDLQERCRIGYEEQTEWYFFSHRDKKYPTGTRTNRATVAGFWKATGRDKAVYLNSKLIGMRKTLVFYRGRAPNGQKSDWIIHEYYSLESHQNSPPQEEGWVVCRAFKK
Outline: as §1

GST-VND7 NAC domain = target: T11, GST-VND7 NAC domain (Arabidopsis thaliana, UniProt Q9C8W9 9-158)
T11 sequence: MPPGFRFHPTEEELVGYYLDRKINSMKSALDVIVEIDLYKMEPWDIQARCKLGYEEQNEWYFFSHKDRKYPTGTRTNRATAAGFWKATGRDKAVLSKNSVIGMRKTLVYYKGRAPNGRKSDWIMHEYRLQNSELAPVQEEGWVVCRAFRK
Outline: as §1

Sequence	binding signal (GST-ANAC092(1-176)) [E-score]	binding signal (GST-ANAC019 NAC domain) [E-score]	binding signal (GST-ANAC055(1-171)) [E-score]	binding signal (GST-ATAF1 NAC domain) [E-score]	binding signal [1] [E-score]	binding signal (GST-NAP(1-166)) [E-score]	binding signal (GST-NST2(1-184)) [E-score]	binding signal (GST-NTL8 NAC domain) [E-score]	binding signal (GST-SND1(1-203)) [E-score]	binding signal (GST-VND3 NAC domain) [E-score]	binding signal (GST-VND7 NAC domain) [E-score]
TGCGTACA	0.372	0.307	0.288	0.272	0.437	0.289	0.279	0.0577	0.393	0.305	0.281
CACGCAAC	0.496	0.486	0.463	0.437	0.498	0.489	0.444	0.181	0.482	0.476	0.484
TACGGCAA	0.409	0.409	0.363	0.381	0.422	0.362	0.212	0.192	0.381	0.417	0.419
